# Assay results published in the supplement of paper PMC6992640.
# Counter-ions that a name gives are not always drawn. ± gives the standard deviation of the averaged measurements.
# How the values were obtained:
# Assay in all cases: cell viability (% of vehicle); higher = less cytotoxic
# Details in all cases: 10 µM; 72 h
# [1] = tested on: HCI01 (cells of a triple-negative basal-like breast cancer xenograft)
# [2] = tested on: HCI03 (cells of an ER-positive luminal breast cancer xenograft)
# [3] = tested on: HCI09 (cells of a triple-negative luminal androgen receptor type breast cancer xenograft)
# [4] = tested on: HCI11 (cells of an ER-positive luminal breast cancer xenograft)
# [5] = tested on: HCI13 (cells of an ER-positive luminal breast cancer xenograft)
# [6] = tested on: HCI16 (cells of a triple-negative basal-like breast cancer xenograft)
# [7] = tested on: UCD52 (cells of a triple-negative basal-like breast cancer xenograft)
# [8] = tested on: WHIM2 (cells of a triple-negative basal-like breast cancer xenograft)
# [9] = tested on: WHIM30 (cells of a triple-negative basal-like breast cancer xenograft)
# 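Also: PDX cells carrying CMV promoter-driven luciferase, viability read as total photon flux per second by IVIS imaging following D-luciferin, vehicle control 0.1% DMSO.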
Compound,cell viability [1],cell viability [2],cell viability [3],cell viability [4],cell viability [5],cell viability [6],cell viability [7],cell viability [8],cell viability [9]
CCCCNc1cc(C(=O)O)cc(S(N)(=O)=O)c1Oc1ccccc1 [Bumetanide],109 ± 9.6,95.9,109 ± 8.9,92,89.5 ± 4,108,99 ± 1.3,78.6 ± 14,133 ± 26
OC(Cn1cncn1)(Cn1cncn1)c1ccc(F)cc1F [Fluconazole hydrate],116 ± 7.6,109,99.4 ± 25,89.7,138 ± 7.4,101,93.5 ± 5.6,99.1 ± 9.9,127 ± 21
CN(C)c1nc(N(C)C)nc(N(C)C)n1 [Altretamine],94.8 ± 11,96.7,89.6 ± 2.6,96.8,77.9 ± 3.4,108,78 ± 4.9,115 ± 5.7,109.4 ± 0.74
Cc1cc(C(C)(C)C)cc(C)c1CC1=NCCN1.Cl [Xylometazoline HCl],74.9 ± 49,114,103 ± 40,89.9,136 ± 29,106,83.9 ± 1.7,110 ± 3.6,158 ± 12
NC(=O)c1ncn(C2OC(CO)C(O)C2O)c1O (centres undefined) [Mizoribine],82.4 ± 3.9,89.4,93.1 ± 30,88.8,90.05 ± 0.16,87.7,88.5 ± 5,97 ± 11,84.4 ± 3.9
CCCCOc1cc(C(=O)OCCN(CC)CC)ccc1N.Cl [Oxybuprocaine HCl],162 ± 33,99.6,83.9 ± 11,88.8,95.5 ± 34,149,90 ± 31,126 ± 24,189 ± 3.2
CC(=O)N1CCN(c2ccc(OCC3COC(Cn4ccnc4)(c4ccc(Cl)cc4Cl)O3)cc2)CC1 (centres undefined) [Ketoconazole],188 ± 14,143,36.4 ± 2.8,102,76 ± 1.8,122,55.8 ± 5.3,172 ± 25,122 ± 10
CN(C)CCCN1c2ccccc2CCc2ccc(Cl)cc21.Cl [Clomipramine HCl],102 ± 22,108,74.2 ± 2.6,69.7,88.4 ± 10,88.4,61.1 ± 1.7,58 ± 1.1,94.4 ± 13
Cc1ccsc1C(=CCCN1CCC[C@@H](C(=O)O)C1)c1sccc1C [Tiagabine hydrochloride],100 ± 1.8,93.2,90.8 ± 14,86.4,96.1 ± 6.3,95.6,97.2 ± 14,109 ± 34,105 ± 2
CCN(CC)CC#CCOC(=O)C(O)(c1ccccc1)C1CCCCC1 (centres undefined) [Oxybutynin],141 ± 10,130,132 ± 73,118,117 ± 17,134,82.9 ± 5.8,97.1 ± 30,148 ± 6.4
Cl.O=C1CC2(CCCC2)CC(=O)N1CCCCN1CCN(c2ncccn2)CC1 [Buspirone HCl],110 ± 16,95.5,91.3 ± 8.6,101,76.7 ± 2,119,106 ± 3.5,104.3 ± 0.12,90.4 ± 8.1
CCCCOc1ccc(OCCCN2CCOCC2)cc1.Cl [Pramoxine HCl],137.9 ± 0.65,103,92.4 ± 8.4,112,83.5 ± 24,116,79.6 ± 6,166 ± 12,133 ± 23
C[N+](C)(C)CCO.[Cl-] [Choline Chloride],135 ± 42,120,89.2 ± 11,78.8,73.78 ± 0.7,116,85.6 ± 10,105 ± 17,101 ± 3.5
CC1CCOC2Cn3cc(C(=O)NCc4ccc(F)cc4F)c(=O)c(O)c3C(=O)N12 (centres undefined),133 ± 25,110,139 ± 35,137,74.39 ± 0.7,124,139 ± 20,120 ± 15,176 ± 20
CS(=O)(=O)c1ccc(C2=C(c3ccccc3)C(=O)OC2)cc1 [Rofecoxib],127 ± 8.3,119,84.3 ± 18,99.7,141 ± 20,96.7,78.7 ± 10,99 ± 6.9,84.6 ± 5.8
CC(C)NCC(O)COc1cccc2ccccc12.Cl (centres undefined) [Propranolol HCl],109.73 ± 0.067,104,100 ± 15,84.5,97.8 ± 24,96.6,83.3 ± 4.4,83.3 ± 16,108 ± 7.8
OCC(O)C(O)C(O)C(O)CO (centres undefined) [Sorbitol],89.2 ± 28,132,92.6 ± 8.6,84,102 ± 3.2,111,87.63 ± 0.58,86.6 ± 8.6,83.33 ± 0.53
C1N2CN3CN1CN(C2)C3 [Methenamine],89.3 ± 14,127,101 ± 14,90.8,177 ± 29,104,90.2 ± 4.5,91.8 ± 2.4,142 ± 4.7
Cl.c1ccc(CC2=NCCN2)cc1 [Tolazoline HCl],94.2 ± 1.9,100,92 ± 13,91.4,118 ± 8.5,115,92.7 ± 2.9,105 ± 5.3,87.3 ± 5
COc1cc2c(cc1Cc1cccc(Cl)c1F)c(=O)c(C(=O)O)cn2C(CO)C(C)C (centres undefined) [Elvitegravir (GS-9137)],114 ± 56,86.7,41.2 ± 36,109,47.4 ± 7.1,124,77.8 ± 6.1,73.8 ± 7.4,159 ± 21
O=c1nc[nH]c2c1ncn2C1CCC(CO)O1 (centres undefined) [Didanosine],105.3 ± 0.26,139,95.4 ± 7,118,99.18 ± 0.8,90.8,96.8 ± 9.7,98.5 ± 22,90.6 ± 1.1

Compound,cell viability [1],cell viability [2],cell viability [3],cell viability [4],cell viability [5],cell viability [6],cell viability [7],cell viability [8],cell viability [9]
CN(CCOc1ccc(NS(C)(=O)=O)cc1)CCc1ccc(NS(C)(=O)=O)cc1 [Dofetilide],101.7 ± 0.3,114,94.8 ± 5.2,94.2,97.8 ± 17,89.3,81.6 ± 13,90.2 ± 10,106 ± 5.1
CC1(C)SC2C(NC(=O)C(N)c3ccccc3)C(=O)N2C1C(=O)O.O.O.O (centres undefined) [Ampicillin Trihydrate],138 ± 26,124,94.6 ± 8.1,110,143 ± 7.4,120,82 ± 7.2,103 ± 2.1,95.8 ± 2.6
C#CCNC1CCc2ccccc21.CS(=O)(=O)O (centres undefined) [Rasagiline Mesylate],157 ± 6,117,117 ± 8.5,127,126 ± 4.8,141,107 ± 8.4,114 ± 6.4,139 ± 16
Cn1c(=O)cc(N2CCCC(N)C2)n(Cc2ccccc2C#N)c1=O (centres undefined) [Alogliptin (SYR-322)],118 ± 5.8,112,89.5 ± 8.9,112,115 ± 26,113,108.86 ± 0.059,114 ± 9.2,117 ± 6.7
NCC1OC(OC2C(N)CC(N)C(OC3OC(CO)C(O)C(N)C3O)C2O)C(N)CC1O (centres undefined) [Tobramycin],112 ± 23,124,98.5 ± 5.4,83.1,58 ± 9.4,88,85.3 ± 6.8,122 ± 32,123 ± 5.3
CNS(=O)(=O)Cc1ccc2[nH]cc(CCN(C)C)c2c1 [Sumatriptan],92.7 ± 1.9,119,84 ± 7.2,90.7,126 ± 3.5,110,98 ± 7.2,95.6 ± 19,110 ± 19
NCC(=O)CCC(=O)O [5-Aminolevulinic acid HCl],79.2 ± 41,132,89.9 ± 2.3,83.2,113 ± 24,164,82.6 ± 7.6,129 ± 24,146 ± 6.6
Nc1cc(C(Cl)=C(Cl)Cl)c(S(N)(=O)=O)cc1S(N)(=O)=O [Clorsulon],107 ± 17,108,125 ± 47,106,194 ± 11,169,116 ± 11,112 ± 14,152 ± 7.4
COC(=O)C1=C(C#N)NC(C)=C(C(=O)OC(C)C)C1c1cccc([N+](=O)[O-])c1 (centres undefined) [Nilvadipine],112 ± 8.1,125,77 ± 4.5,85.7,138 ± 29,101,70.2 ± 1.1,116 ± 12,83.4 ± 10
CN1CCN(c2cc3c(cc2F)c(=O)c(C(=O)O)cn3-c2ccc(F)cc2)CC1 [Difloxacin HCl],60.2 ± 1,84.7,53.6 ± 2,190,115 ± 8.6,94.8,116 ± 9.9,71.6 ± 21,130 ± 23
CCCCC1=NC2(CCCC2)C(=O)N1Cc1ccc(-c2ccccc2-c2nn[nH]n2)cc1 [Irbesartan],86.3 ± 2,105,94.6 ± 3.9,91.8,114 ± 2.4,107,103 ± 5.5,105 ± 4.9,82.7 ± 24
CCn1cc(C(=O)O)c(=O)c2cc(F)c(N3CCN(C)CC3)cc21.CS(=O)(=O)O [Pefloxacin Mesylate],92.2 ± 33,137,105.3 ± 0.55,103,160 ± 5.2,153,113 ± 2.6,80.5 ± 16,144 ± 11
Clc1ccc(C(c2ccccc2Cl)C(Cl)Cl)cc1 (centres undefined) [Mitotane (Lsodren)],127 ± 3.6,112,148 ± 59,107,91.2 ± 3.4,121,97.871 ± 0.035,96.3 ± 24,142 ± 11
NCCS(=O)(=O)O [Taurine],105 ± 23,119,101 ± 18,86.6,61.4 ± 7.8,115,75.92 ± 0.27,109 ± 19,115 ± 9.7
O=C1OC(C(O)CO)C([O-])=C1O.[Na+] (centres undefined) [Sodium ascorbate],94.7 ± 14,87,90.3 ± 1.3,87,52 ± 6.5,92.3,77.3 ± 8.9,115 ± 31,120 ± 3
CCOC(=O)C(CCc1ccccc1)NC(C)C(=O)N1C(C(=O)O)CC2CCCC21 (centres undefined) [Ramipril],77.7 ± 49,129,86.7 ± 4.7,91.6,115 ± 14,106,87.6 ± 5.9,90.8 ± 9.4,99.772 ± 0.035
CS(=O)(=O)c1ccc(C(O)C(CF)NC(=O)C(Cl)Cl)cc1 (centres undefined) [Florfenicol],118 ± 25,118,89.5 ± 2.1,101,114 ± 8.4,116,102 ± 2.6,87.4 ± 18,99.1 ± 6.9
Cc1ccc(C(=O)C(C)CN2CCCCC2)cc1.Cl (centres undefined) [Tolperisone HCl],118 ± 20,118,101 ± 3.6,92.5,47.8 ± 8.8,109,92.3 ± 8.6,130 ± 6.4,110 ± 3.9
O=C(O)[C@H](O)[C@@H](O)C(=O)O.c1cnc2cc3c(cc2n1)C1CNC[C@@H]3C1 [Varenicline Tartrate],169.5 ± 0.68,128,131 ± 5.6,138,128.8 ± 0.16,153,99.9 ± 8.8,106 ± 5.1,158 ± 25
CS(=O)(=O)OCCCCOS(C)(=O)=O [Busulfan],99.951 ± 0.028,115,117 ± 7.2,105,109 ± 4.9,108,81.4 ± 3.8,97.6 ± 4,143 ± 10
